Laboratory results from PubChem BioAssay (NCATS).
Several values for one entry are separate records, joined by “and”; a condition that tells them apart may be missing. Equal entries are not always repeated. Inconclusive results are not listed. Activity calls are given as the source filed them. Unless noted, calls come from the whole dose curve; as a rule, active = well fitted curve in the direction sought with a large enough effect; inconclusive = small, poorly fitted or top-dose-only effect, or another doubt; inactive = no such curve, though single readings can be large; an effect the other way counts as inactive or inconclusive.

Experiments:
[1] = Cell Viability - NIH 3T3 (AID 541); conditions: NIH 3T3 cell viability, qHTS; activity change, negative = cytotoxicity: at 92.2 µM (top of the series);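 note: plate controls were DMSO alone for no effect and tamoxifen positive control for full effect; nearly all actives have a fitted effect of over 25% in size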
Outline: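 Mouse NIH 3T3 fibroblasts, 1000 cells/well, rested 5 hr at 37 °C, then exposed to compound for 40 hr at 37 °C in complete medium. Viability read as intracellular ATP by CellTiter-Glo luminescence; AC50 from Hill-equation fits of concentration-response data.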

[2] = target: Cytochrome P450 3A4 (Homo sapiens) (UniProt P08684); test: qHTS Assay for Inhibitors and Substrates of Cytochrome P450 3A4 (AID 884); note: % is set by controls: 0 for no effect and ±100 for the full control effect; nearly all actives have a fitted effect of over 50% in size
Chain of Cytochrome P450 3A4 (Homo sapiens) (P08684 whole entry, looked up): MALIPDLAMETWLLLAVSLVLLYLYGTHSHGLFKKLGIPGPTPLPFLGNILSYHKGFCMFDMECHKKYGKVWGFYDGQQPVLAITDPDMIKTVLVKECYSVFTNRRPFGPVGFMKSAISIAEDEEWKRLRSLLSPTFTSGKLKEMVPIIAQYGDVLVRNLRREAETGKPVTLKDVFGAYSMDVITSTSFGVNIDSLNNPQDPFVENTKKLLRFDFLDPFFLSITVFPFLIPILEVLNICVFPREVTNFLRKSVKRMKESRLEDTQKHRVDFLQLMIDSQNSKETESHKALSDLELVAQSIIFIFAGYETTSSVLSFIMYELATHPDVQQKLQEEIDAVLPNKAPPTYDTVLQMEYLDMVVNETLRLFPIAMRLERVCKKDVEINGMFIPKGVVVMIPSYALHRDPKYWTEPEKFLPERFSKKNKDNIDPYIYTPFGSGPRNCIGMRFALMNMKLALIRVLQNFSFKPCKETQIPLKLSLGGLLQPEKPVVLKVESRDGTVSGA
Outline: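 20 nM human CYP3A4 with 25 uM Luciferin-PPXE (at KM) in 200 mM KPO4, preincubated 10 min with compound; NADPH regeneration started a 60 min RT reaction. Luciferin detected by luminescence, normalized to 57 uM ketoconazole as full inhibition.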

[3] = MultiTox-Fluor Cytotoxicity Assay - LYMP1-002 - Dead Cells (AID 960);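 note: 0% = DMSO and 100% = tetraoctylammonium bromide; nearly all actives have a fitted effect of over 60% in size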
Outline: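 Human lymphoblastoid LYMP1-002 cells, 2500/well, treated 16 h at 37 C; dead-cell protease cleavage of bis-AAF-R110 read by fluorescence (485/520); normalized to DMSO and 15 uM tetraoctylammonium bromide; AC50 from Hill fit.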

[4] = target: Glucocorticoid receptor (Homo sapiens) (UniProt P04150); test: qHTS assay for small molecule agonists of glucocorticoid receptor signaling (AID 588532; active = well fitted curve in the direction sought with a large enough effect in the signal ratio, with a control signal flat; the % refers to the signal ratio;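 note: 100% = dexamethasone at 0.1 µM and 0% = DMSO only wells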); conditions: HeLa MMTV-bla, beta-lactamase ratio, agonist, 18 h; stronger effect = higher value; percent of dexamethasone control, DMSO zero
Chain of Glucocorticoid receptor (Homo sapiens) (P04150 whole entry, looked up): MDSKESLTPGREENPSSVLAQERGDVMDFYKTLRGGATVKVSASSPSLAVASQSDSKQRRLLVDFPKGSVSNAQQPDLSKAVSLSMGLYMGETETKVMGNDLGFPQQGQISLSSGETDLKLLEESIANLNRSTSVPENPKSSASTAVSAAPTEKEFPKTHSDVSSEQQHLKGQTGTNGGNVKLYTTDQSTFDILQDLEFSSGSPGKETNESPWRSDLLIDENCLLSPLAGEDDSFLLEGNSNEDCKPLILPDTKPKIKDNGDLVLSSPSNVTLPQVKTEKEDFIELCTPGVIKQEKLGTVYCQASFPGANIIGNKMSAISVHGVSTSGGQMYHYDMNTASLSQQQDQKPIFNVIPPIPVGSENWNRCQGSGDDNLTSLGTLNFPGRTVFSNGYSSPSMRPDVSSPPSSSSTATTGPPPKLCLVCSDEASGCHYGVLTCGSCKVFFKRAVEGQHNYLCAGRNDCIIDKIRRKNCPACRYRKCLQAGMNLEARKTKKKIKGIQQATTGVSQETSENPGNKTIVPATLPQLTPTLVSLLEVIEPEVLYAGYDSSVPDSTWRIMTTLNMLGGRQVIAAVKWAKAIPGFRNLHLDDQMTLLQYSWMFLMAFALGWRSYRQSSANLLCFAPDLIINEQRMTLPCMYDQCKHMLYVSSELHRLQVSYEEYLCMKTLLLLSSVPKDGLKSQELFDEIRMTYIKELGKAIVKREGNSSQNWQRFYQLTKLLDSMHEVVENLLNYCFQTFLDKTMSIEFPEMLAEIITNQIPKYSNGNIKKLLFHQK
Outline: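 MMTV-bla HeLa, beta-lactamase reporter; medium with 1% charcoal/dextran-stripped FBS; cpds up to 92 uM, 18 h, 37 C; CCF4 readout 460/530 nm; Hill fit → EC50, efficacy vs 0.1 uM dexamethasone = 100%.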

[5] = target: Vitamin D3 receptor (Homo sapiens) (UniProt P11473); test: qHTS assay for small molecule antagonists of vitamin D receptor signaling (AID 588541; calls by dose curve;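 note: receptor activated by calcitriol during compound treatment; % is set by controls: 0 for no effect and ±100 for the full control effect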)
Chain of Vitamin D3 receptor (Homo sapiens) (P11473 whole entry, looked up): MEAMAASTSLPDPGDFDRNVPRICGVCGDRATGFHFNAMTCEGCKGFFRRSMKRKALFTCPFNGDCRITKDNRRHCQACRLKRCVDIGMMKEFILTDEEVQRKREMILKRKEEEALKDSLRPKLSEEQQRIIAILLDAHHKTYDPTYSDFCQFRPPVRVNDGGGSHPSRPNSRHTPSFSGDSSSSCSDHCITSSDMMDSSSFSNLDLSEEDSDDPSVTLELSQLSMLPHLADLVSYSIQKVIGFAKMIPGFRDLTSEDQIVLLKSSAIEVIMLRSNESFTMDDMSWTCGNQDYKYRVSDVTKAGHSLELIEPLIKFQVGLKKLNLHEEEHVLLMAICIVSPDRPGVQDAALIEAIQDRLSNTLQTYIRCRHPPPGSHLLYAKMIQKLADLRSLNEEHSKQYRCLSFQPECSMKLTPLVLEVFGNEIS
Outline: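 VDR-UAS-bla HEK293T cells (2000/well, 2% charcoal-stripped FBS) were treated with titrated compounds plus 1-alpha,25-dihydroxyvitamin D3 (50 nM or 3 nM final) for 16 h at 37 C. CCF4 beta-lactamase fluorescence was read; Hill fits gave IC50.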

[6] = target: Vitamin D3 receptor (Homo sapiens) (UniProt P11473); test: qHTS assay for small molecule agonists of vitamin D receptor signaling (AID 588543; calls by dose curve;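 note: 0% = DMSO basal and 100% = reference agonist control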)
Outline: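 β-lactamase reporter, VDR-UAS-bla HEK293T, agonist mode. Cells plated 5 h at 37 °C, compound titration 16 h at 37 °C, CCF4 dye 2 h RT, ratio 460/530 nm. Hill fit → EC50, efficacy vs 50 nM 1α,25-(OH)2D3.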

[7] = target: Voltage-gated inwardly rectifying potassium channel KCNH2 (Homo sapiens) (UniProt Q12809); test: qHTS Assay for Small Molecule Inhibitors of the Human hERG Channel Activity (AID 588834);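 note: top concentration of the series differs between compounds; % is set by controls: 0 for no effect and ±100 for the full control effect; lower thallium flux fluorescence means stronger hERG block; nearly all actives have a fitted effect of over 50% in size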
Chain of Voltage-gated inwardly rectifying potassium channel KCNH2 (Homo sapiens) (Q12809 whole entry, looked up): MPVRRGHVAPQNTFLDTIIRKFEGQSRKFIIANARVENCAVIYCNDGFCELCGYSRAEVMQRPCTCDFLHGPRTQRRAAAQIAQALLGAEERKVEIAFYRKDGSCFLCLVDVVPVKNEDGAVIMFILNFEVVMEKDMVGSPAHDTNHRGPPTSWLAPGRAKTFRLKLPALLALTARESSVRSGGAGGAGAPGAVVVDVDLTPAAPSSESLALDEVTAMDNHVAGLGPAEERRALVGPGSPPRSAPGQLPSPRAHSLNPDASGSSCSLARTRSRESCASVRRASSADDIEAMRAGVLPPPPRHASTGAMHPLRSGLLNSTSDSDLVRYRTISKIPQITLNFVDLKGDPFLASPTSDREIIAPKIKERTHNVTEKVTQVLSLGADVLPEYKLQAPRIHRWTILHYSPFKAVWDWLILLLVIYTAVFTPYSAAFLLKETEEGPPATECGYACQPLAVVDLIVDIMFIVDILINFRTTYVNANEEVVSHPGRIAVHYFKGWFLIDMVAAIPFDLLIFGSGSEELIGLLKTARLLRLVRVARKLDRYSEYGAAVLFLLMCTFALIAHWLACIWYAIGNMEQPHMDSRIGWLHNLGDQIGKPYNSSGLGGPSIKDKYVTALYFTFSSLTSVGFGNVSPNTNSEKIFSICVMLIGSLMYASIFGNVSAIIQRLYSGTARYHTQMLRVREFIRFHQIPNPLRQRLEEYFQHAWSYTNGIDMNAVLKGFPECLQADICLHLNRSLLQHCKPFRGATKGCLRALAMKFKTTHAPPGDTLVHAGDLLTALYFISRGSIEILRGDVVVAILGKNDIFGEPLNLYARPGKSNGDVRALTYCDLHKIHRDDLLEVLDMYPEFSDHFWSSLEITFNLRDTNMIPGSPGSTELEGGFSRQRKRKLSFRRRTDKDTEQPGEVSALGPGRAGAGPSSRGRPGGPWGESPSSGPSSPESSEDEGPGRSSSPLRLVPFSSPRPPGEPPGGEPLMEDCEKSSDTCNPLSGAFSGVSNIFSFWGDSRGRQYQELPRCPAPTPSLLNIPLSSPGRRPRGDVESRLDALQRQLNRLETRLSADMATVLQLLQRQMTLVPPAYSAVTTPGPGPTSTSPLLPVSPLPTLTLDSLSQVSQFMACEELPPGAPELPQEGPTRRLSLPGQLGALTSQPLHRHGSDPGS
Outline: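 Concentration-response qHTS measuring drop in thallium-sensitive dye signal. U2OS cells carrying BacMam hERG; compound exposure ~10 min, then stimulation buffer and 2 min read at 1 sec intervals.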

[8] = qHTS assay for small molecule agonists of the antioxidant response element (ARE) signaling pathway (AID 651741; active = well fitted activation curve with a large enough effect in the signal ratio; the % refers to the signal ratio; note: potency is the fitted concentration of half-maximal effect; for activation: % of control where 0% means no effect)
Outline: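 Compounds in DMSO are pinned onto HepG2 ARE-bla cells (2,000/well) that were preincubated 5 h; plates stay 16 h at 37 C, then beta-lactamase activity is detected with LiveBLAzer B/G substrate by fluorescence.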

[9] = qHTS assay for small molecule activators of the nuclear factor-kappa B (NF-kB) signaling pathway (AID 651749; active = well fitted activation curve with a large enough effect in the signal ratio; the % refers to the signal ratio; note: % of control where 0% means no effect); conditions: NF-kB-bla ME-180 cells, beta-lactamase FRET ratio, 16 h; stronger effect = higher value
Outline: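 Screening used 2,000 ME-180 reporter cells per well exposed to pinned compound (23 nL) or DMSO; after 16 hr at 37C, beta-lactamase expression under NF-kB control was assessed through FRET.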

[10] = target: Tumor necrosis factor (Homo sapiens) (UniProt P01375); test: qHTS assay to identify small molecules that stimulate Tumor Necrosis Factor-alpha (TNF-alpha) secretion (AID 651757; active = well fitted curve in the direction sought with a large enough effect in the signal ratio; the % refers to the signal ratio; note: 0% is about no effect)
Chain of Tumor necrosis factor (Homo sapiens) (P01375 whole entry, looked up): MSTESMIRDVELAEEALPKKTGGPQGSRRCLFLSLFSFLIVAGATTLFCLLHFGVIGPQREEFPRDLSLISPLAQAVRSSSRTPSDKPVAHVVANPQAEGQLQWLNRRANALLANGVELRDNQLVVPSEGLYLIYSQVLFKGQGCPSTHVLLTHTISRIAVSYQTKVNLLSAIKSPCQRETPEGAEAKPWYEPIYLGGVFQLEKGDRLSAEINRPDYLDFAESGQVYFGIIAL
Outline: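 THP-1 cells (3000/well) exposed to compounds 17 hrs at 37 C. Secreted TNF-alpha detected by HTRF with cryptate- and XL665-labeled anti-TNF-alpha antibodies after 3 hr at room temperature.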

[11] = target: Nuclear receptor ROR-gamma (Homo sapiens) (UniProt P51449); test: qHTS assay for small molecule antagonists of the retinoid-related orphan receptor gamma (ROR-gamma) signaling pathway (AID 651802); note: nearly all actives have a fitted effect of over 60% in size; note: potency is the fitted concentration of half-maximal effect
Chain of Nuclear receptor ROR-gamma (Homo sapiens) (P51449 whole entry, looked up): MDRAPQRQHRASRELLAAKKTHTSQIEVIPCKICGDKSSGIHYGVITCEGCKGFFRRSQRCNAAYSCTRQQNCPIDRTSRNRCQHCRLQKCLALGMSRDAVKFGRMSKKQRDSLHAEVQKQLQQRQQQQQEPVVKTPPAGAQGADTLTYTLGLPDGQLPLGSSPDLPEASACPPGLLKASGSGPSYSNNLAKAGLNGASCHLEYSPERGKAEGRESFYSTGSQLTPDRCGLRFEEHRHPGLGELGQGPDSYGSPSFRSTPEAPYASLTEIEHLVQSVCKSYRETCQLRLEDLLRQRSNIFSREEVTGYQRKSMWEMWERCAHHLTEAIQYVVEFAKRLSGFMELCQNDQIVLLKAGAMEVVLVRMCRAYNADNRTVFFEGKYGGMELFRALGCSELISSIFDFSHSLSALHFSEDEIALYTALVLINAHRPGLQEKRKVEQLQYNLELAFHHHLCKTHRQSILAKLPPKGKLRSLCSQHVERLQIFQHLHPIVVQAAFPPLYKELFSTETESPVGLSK
Outline: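 CHO cells with TET-inducible ROR-gamma and RORE-luciferase reporter, dosed then doxycycline-induced. After 16 h at 37C, One-Glo luminescence read; decreased signal indicates antagonism.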

[12] = qHTS assay for small molecule agonists of the antioxidant response element (ARE) signaling pathway measured by Nrf2-dependant transcriptional activity (AID 720636; active = well fitted curve in the direction sought with a large enough effect in the repeat runs; an effect the other way counts as inactive or inconclusive; note: % of control where 0% means no effect)
Outline: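 Nrf2-dependent transcription read as ONE-Glo luciferase signal from ARE-luc HepG2 reporter cells after 16 hr compound treatment at 37 C, 5% CO2, in assay medium with 1% dialyzed FBS.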

[13] = qHTS assay for cell viability of the p53RE-bla HCT-116 cell line (AID 743292); note: % is set by controls: 0 for no effect and ±100 for the full control effect; nearly all actives have a fitted effect of over 55% in size
Outline: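 ATP-based luminescent viability (CellTiter-Glo, 30 min RT) after 16 h compound treatment at 37 C of p53RE-bla HCT-116 cells, seeded at 4,000 cells/well and rested 5 h before dosing.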

[14] = qHTS assay for small molecule activators of the human pregnane X receptor (PXR) signaling pathway (AID 720659; call rule not given here; note: 0% is about no effect)
[15] = target: Mitogen-activated protein kinase 10 (Mus musculus) (UniProt Q61831); test: JNK3 AlphaScreen Assay (AID 530; active = well fitted curve in either direction with a large enough effect, not every such curve was filed as active;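 note: kinase came from lysate of stimulated human HepG2 cells; signal reports phosphorylation of biotinylated GST-cJun 1-79 at Ser73 with 10 µM ATP; % is set by controls: 0 for no effect and ±100 for the full control effect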)
Outline: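 Inhibitors reduce antibody binding to phosphorylated biotin-cJun, lowering AlphaScreen luminescence. Lysates from HepG2 cells pre-activated by IL-1beta plus TNF-alpha supplied JNK3; compounds were titrated.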

[16] = Cell Viability - LYMP2-009 (AID 968);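 note: cells exposed to compound for 24 h at 37 °C; nearly all actives have a fitted effect of over 55% in size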; note: potency is the fitted concentration of half-maximal effect
[17] = Cell Viability - LYMP2-019 (AID 973);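 note: cells exposed to compound for 24 h at 37 °C; nearly all actives have a fitted effect of over 55% in size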; note: potency is the fitted concentration of half-maximal effect;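 for activity change, negative = cytotoxicity: 0% = DMSO alone and full effect = 92 µM tetraoctylammonium bromide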
Outline: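 Human lymphoblastoid LYMP2-019 cells (2500/well) preincubated 5 h at 37 C, then treated 24 h at 37 C in complete medium. Viability by CellTiter-Glo ATP luminescence after 30 min at room temperature; AC50 from Hill fits.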

[18] = qHTS assay for small molecule agonists of retinoid X receptor alpha signaling (AID 588544); conditions: HEK293T RXRa-UAS-bla, beta-lactamase reporter, 18 h; 530 nm emission
[19] = target: Thyroid hormone receptor beta (Homo sapiens) (UniProt P10828); test: qHTS assay for small molecule agonists of thyroid hormone receptor beta signaling (AID 588545; calls by dose curve)
Chain of Thyroid hormone receptor beta (Homo sapiens) (P10828 whole entry, looked up): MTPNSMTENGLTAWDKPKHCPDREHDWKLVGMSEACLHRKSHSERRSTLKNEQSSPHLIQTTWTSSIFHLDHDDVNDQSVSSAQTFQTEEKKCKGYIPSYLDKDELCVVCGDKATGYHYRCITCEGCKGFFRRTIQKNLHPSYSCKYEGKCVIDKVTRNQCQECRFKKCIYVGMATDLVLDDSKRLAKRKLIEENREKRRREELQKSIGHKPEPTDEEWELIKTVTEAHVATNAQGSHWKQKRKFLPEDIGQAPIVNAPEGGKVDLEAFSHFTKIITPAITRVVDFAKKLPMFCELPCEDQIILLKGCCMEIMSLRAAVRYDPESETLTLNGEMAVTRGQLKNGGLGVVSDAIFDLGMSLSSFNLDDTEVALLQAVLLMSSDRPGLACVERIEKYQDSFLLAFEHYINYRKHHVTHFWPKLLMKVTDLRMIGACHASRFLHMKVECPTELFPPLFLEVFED
Outline: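 Cells (2500/well) were seeded, incubated 4 hrs at 37 C, dosed with a compound series, incubated 18 hrs, loaded with CCF4 dye for 2 hrs at RT, then read for fluorescence. Data were scaled between DMSO (0%) and 10 nM T3 (100%).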

[20] = Cell Viability - Jurkat (AID 426;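 active = dose-dependent loss of cell ATP signal giving a full or clear fitted curve, ranked by lower potency value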; note: potency is the fitted concentration of half-maximal effect); conditions: qHTS
Outline: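 Jurkat (Clone E6-1) cells, 5000/well in complete medium, exposed to compounds for 40 hr at 37C; intracellular ATP measured by CellTiter-Glo luminescence after 20 min at room temperature. AC50 from Hill fits.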

O=C=Nc1ccc(Cl)c(Cl)c1
inactive: Potency [2] | Potency [3] | activation [4] 5.86% | Potency [5] | Potency [6] | Potency [7] | activation [9] 7.4% | Potency [10] | Potency [12] | Potency [13] | outcome [14]
active: activity change, negative = cytotoxicity [1] -122% | Potency [8] 75 µM | Potency [11] 33.5 µM

C=CC(C)(O)CCCC(C)CCCC(C)CCCC(C)C (stereo unspecified)
-17.1%: max response [18]
inactive: Potency [15] | activity change, negative = cytotoxicity [1] -10.5% | Potency [3] | Potency [16] | Potency [17] | activation [4] 1.44% | Potency [5] | Potency [6] | Potency [19] | Potency [7] | Potency [8] | activation [9] -0.414% | Potency [10] | Potency [12] | Potency [13] | outcome [14]

CC(/C=C/C=C(C)/C=C/C(=O)O)=C\C=C\C=C(C)\C=C\C=C(C)\C=C\C(=O)O
inactive: Potency [15] | Potency [2] | Potency [3] | Potency [16] | Potency [17] | activation [4] 1.99% | Potency [5] | Potency [6] | Potency [7] | activation [9] -1.49% | Potency [11] | Potency [13] | outcome [14]
active: Potency [8] 37.6 µM
4.44%: max response [18]

Brc1cc(Br)c(Oc2cc(Br)c(Br)cc2Br)cc1Br
inactive: activity change, negative = cytotoxicity [1] -6.22% | Potency [2] | Potency [3] | Potency [16] | Potency [17] | Potency [5] | Potency [19] | activation [9] 3.12% | Potency [10] | Potency [12] | outcome [14]

c1ccc(Nc2cccc3ccccc23)cc1
-7.08% and 4.25%: max response [18]
inactive: activity change, negative = cytotoxicity [1] -22.5% | Potency [16] | Potency [17] | Potency [19] | Potency [10] | Potency [11] | Potency [13]

Cc1ccccc1OCC1CO1 (stereo unspecified)
14.4%: max response [18]
inactive: Potency [15] | activity change, negative = cytotoxicity [1] -29.7% | Potency [2] | Potency [3] | Potency [16] | Potency [17] | activation [4] -5.02% | Potency [5] | Potency [6] | Potency [7] | Potency [8] | activation [9] -1.53% | Potency [10] | Potency [11] | Potency [12] | Potency [13] | outcome [14]

c1cc2c3c(c1)ccc1cccc(c13)C2
inactive: Potency [20] > 92 µM | activity change, negative = cytotoxicity [1] -13.2% | Potency [3] | Potency [17] | activation [4] -6.79% | Potency [5] | Potency [6] | Potency [19] | Potency [7] | activation [9] -2.58% | Potency [10] | Potency [11] | Potency [12] | Potency [13] | outcome [14]
-13.6%: max response [18]

Oc1cc2c(cc1O)[C@H]1c3ccc(O)c(O)c3OC[C@@]1(O)C2
5.74%: max response [18]
active: Potency [20] 35.9 µM | activity change, negative = cytotoxicity [1] -89.3% | Potency [16] 39.8 µM | Potency [17] 39.8 µM | Potency [8] 66.8 µM | Potency [11] 11.9 µM
inactive: Potency [3] | activation [4] 0.204% | Potency [19] | activation [9] -1.98% | outcome [14]
